Structures are written as SMILES. Results filed as inconclusive are left out. Calls of active or inactive are those of the source. Calls come from the whole dose curve; as a rule, active = well fitted cell-killing curve with a large enough effect; inconclusive = small, poorly fitted or top-dose-only effect, or effect the other way; inactive = no such curve, though single readings can be large or run the other way.
Potency is the fitted concentration of half-maximal effect.

This assay can be described thus: Quantitative High-Throughput drug screen in 47 multiple myeloma cell lines against the NCATS MIPE library collection: MOLP8_DSMZ cell viability assay (AID 1918977). Note: nearly all actives have a fitted effect of over 45% in size. The settings on record: MOLP8 myeloma viability, CellTiter-Glo ATP luminescence, 48 h; series mostly up to 45.8 µM. An excerpt:
PI: Beverly A. Mock Ph.D.
Laboratory of Cancer Biology and Genetics,
Center for Cancer Research, National Cancer Institute,
National Institute of Health, Bethesda, Maryland
Drug resistance and disease progression are common in multiple myeloma (MM) patients, underscoring the need for new therapeutic combinations. […] We hypothesized that effective combinations would reduce MYC expression and enhance p16 activity. […] These preclinical data identify potentially useful drug combinations for evaluation in drug-resistant MM and reveal potential mechanisms of combined drug sensitivity.
Described herein is the primary MIPE qHTS used to cherrypick compounds. Validated compounds were then further tested for potential synergistic activiy.
[1] Peat TJ, Gaikwad SM, Dubois W, Gyabaah-Kessie N, Zhang S, Gorjifard S, Phyo Z, Andres M, Hughitt VK, Simpson RM, Miller MA, Girvin AT, Taylor A, Williams D, D'Antonio N, Zhang Y, Rajagopalan A, Flietner E, Wilson K, Zhang X, Shinn P, Klumpp-Thomas C, McKnight C, Itkin Z, Chen L, Kazandijian D, Zhang J, Michalowski AM, Simmons JK, Keats J, Thomas CJ, Mock BA. Drug combinations identified by high-throughput screening promote cell cycle transition and upregulate Smad pathways in myeloma. Cancer Lett. 2023 Aug 1;568:216284. doi: 10.1016/j.canlet.2023.216284. Epub 2023 Jun 24. PMID: 37356470; PMCID: PMC10408729.
SEQUENCE No. (e.g., 1, 2, 3, etc.); […] (e.g., Cells, Incubation, Reagent, etc.); VALUE and DESCRIPTION.
1; Cells; 5 uL; white, solid bottom 1536-well Greiner assay plate.
2; Compounds; 23 nL; Kalypsis pin tool (Wako USA) equipped with a 1536-well pin head to transfer to the assay plates.
3; Incubation; 48 hours; 37C incubation.
4; Reagent;5uL; CellTiter Glo (Promega).
5; Detector; 425V; Luminescence; Viewlux PerkinElmer.
NOTES (numbers refer to Sequence numbers above)
1. The cell-based screening methods employed in this study were like those previously published. Briefly, the corresponding myeloma cell lines were screened in 1,536-well plates with 500 cells, 5-uL per well for inhibition of cell viability (assessed by measuring ATP levels with CellTiterGlo).
2. NCATS MIPE 4.0 library of approved and investigational drugs were added using the Kalypsis pin tool. Wells treated with DMSO only for 100% viability and media only for 0% viability were used as controls.
3. The assay plates were covered and incubated for 48 hours in a 37C, 5% CO2 incubator with controlled humidity.
4. After 48 hours, CellTilter-GloTM luminescent substrate mix (Promega) reagent was added to the assay plate and plates we incubated for 5 min at room temperature.
5. Signal was measured as median relative luminescence units on a ViewLux (PerkinElmer) multiplate reader.
[1] Heske CM, Davis MI, Baumgart JT, Wilson K, Gormally MV, Chen L, Zhang X, Ceribelli M, Duveau DY, Guha R, Ferrer M, Arnaldez FI, Ji J, Tran HL, Zhang Y, Mendoza A, Helman LJ, Thomas CJ. Matrix Screen Identifies Synergistic Combination of PARP Inhibitors and Nicotinamide Phosphoribosyltransferase (NAMPT) Inhibitors in Ewing Sarcoma. Clin Cancer Res. 2017 Dec 1;23(23):7301-7311. doi: 10.1158/1078-0432.CCR-17-1121. Epub 2017 Sep 12. PMID: 28899971; PMCID: PMC6636827.
As to `C[C@]12CC[C@H]3[C@@H](CCC4=CC(=O)CC[C@@]43C)[C@H]1CC[C@H]2O`, the Potency result is “inactive”. For the compound `CC[C@@H]1[C@@H](C)O[C@@](O)([C@@H](C)[C@H](O)[C@H](C)[C@H]2OC(=O)C=CC=C[C@@H](C)[C@@H]([C@@H](C)[C@@H](O)[C@H](C)[C@@]3(O)C[C@H](O[C@H]4C[C@H](O)[C@H](O)[C@H](C)O4)[C@H](CC)[C@@H](C)O3)OC(=O)C=CC=C[C@@H]2C)C[C@H]1O[C@H]1C[C@H](O)[C@H](O)[C@H](C)O1`, the Potency was 418 nM (active).

For the compound `COc1cc2cc(c1Cl)N(C)C(=O)C[C@H](OC(=O)C(C)C)[C@]1(C)O[C@H]1[C@H](C)[C@@H]1C[C@@](O)(NC(=O)O1)[C@H](OC)C=CC=C(C)C2`, the Potency entry was “inactive”. In the case of `C[C@@H]1O[C@@H](O[C@@H]2C=C3CC[C@@H]4[C@@H](CC[C@]5(C)[C@H](c6ccc(=O)oc6)CC[C@@]45O)[C@@]3(C)CC2)[C@H](O)[C@H](O)[C@H]1O`, the Potency is 29.6 nM (active).

As for `CC(C)(O)C=CC(=O)[C@](C)(O)[C@H]1[C@H](O)C[C@]2(C)[C@@H]3CC=C4[C@@H](C=C(O)C(=O)C4(C)C)[C@]3(C)C(=O)C[C@@]12C`, the Potency was 46.9 nM (active). Regarding `COC1=CC(C)=C[C@@H](C)[C@@H](O)[C@@H](C)CC(C)=CC=C[C@H](OC)[C@H]([C@@H](C)[C@@H](O)[C@H](C)[C@@]2(O)C[C@@H](O)[C@H](C)[C@@H](C(C)C)O2)OC1=O`, the Potency is 4.2 nM (active). In the case of `COC1=C[C@@H]2[C@@H]3Cc4ccc(OC)c(O)c4[C@]2(CCN3C)CC1=O` it was “inactive”; in that of `Cc1[nH]nc2ccc(-c3cncc(OC[C@@H](N)Cc4c[nH]c5ccccc45)c3)cc12`, 264 nM (active); in that of `COc1ccc(CC2NCCc3cc(OC)c(OC)cc32)cc1OC` (stereo not given), “inactive”. To `CCN(CC)C(=O)c1ccc(C2=CC3(CCNCC3)Oc3cccc(O)c32)cc1` belongs “inactive”; to `CCOC(=O)Nc1ccc(NCc2ccc(F)cc2)cc1N`, “inactive”; to `CC(=Cc1csc(C)n1)[C@@H]1C[C@H]2O[C@]2(C)CCC[C@H](C)[C@@H](O)[C@@H](C)C(=O)C(C)(C)[C@@H](O)CC(=O)O1`, “inactive”. Consider `CCNC(=O)C[C@@H]1N=C(c2ccc(Cl)cc2)c2cc(OC)ccc2-n2c(C)nnc21`, for which the Potency is 209 nM (active).

With `c1ccc2c(CN3CCNCC3)cccc2c1`, the Potency entry was “inactive”. On to `C1=C2CCCN[C@H]2[C@@H]2C[C@H]1[C@@H]1CCCCN1C2`, for which the Potency entry was “inactive”. To `Cc1ccccc1-n1c(Cn2cnc3c(N)ncnc32)nc2cccc(C)c2c1=O` belongs 74.3 nM (active); to `C[C@@H]1CC[C@@]2(OC1)O[C@H]1C[C@H]3[C@@H]4CC=C5C[C@@H](O[C@@H]6O[C@H](CO)[C@@H](O[C@@H]7O[C@@H](C)[C@H](O)[C@@H](O)[C@@H]7O)[C@H](O)[C@@H]6O[C@@H]6O[C@@H](C)[C@H](O)[C@@H](O)[C@@H]6O)CC[C@]5(C)[C@@H]4CC[C@]3(C)[C@@H]1[C@H]2C`, 1870 nM (active). In the case of `CN(C)[C@@H]1C(=O)C(C(N)=O)=C(O)[C@@]2(O)C(=O)C3=C(O)c4c(O)cccc4[C@@](C)(O)[C@H]3[C@H](O)[C@@H]12` it was 11800 nM (active); in that of `O=C(N[C@@H](COc1ccc2[nH]c(=O)[nH]c2c1)c1ccccc1)c1cccn(Cc2ccc(F)c(F)c2)c1=O`, “inactive”. To `CC(=O)O[C@@]12CO[C@H]1C[C@H](O)[C@@]1(C)C(=O)[C@H](O)C3=C(C)[C@@H](O)C[C@@](O)([C@@H](OC(=O)c4ccccc4)[C@@H]21)C3(C)C` belongs 2960 nM (active); to `CC[C@@]1(O)C(=O)OCc2c1cc1n(c2=O)Cc2cc3ccccc3nc2-1`, 132 nM (active). As for `C[C@@]12OC(=O)[C@]1([C@@H](O)[C@@H]1C=CCCC1)NC(=O)[C@H]2CCCl`, the Potency is 5.3 nM (active). As for `O=c1[nH]c2ccc(Cl)cc2c(N[C@@H]2CN3CCC2CC3)c1-c1nc2ccccc2[nH]1`, the Potency is 743 nM (active). To `O=S(=O)(F)Cc1ccccc1` belongs “inactive”; to `CC=C(C)C(=O)O[C@H]1C(C)=C2[C@@H]3OC(=O)[C@@](C)(O)[C@@]3(O)[C@@H](OC(=O)CCC)C[C@](C)(OC(C)=O)[C@@H]2[C@@H]1OC(=O)CCCCCCC`, 41.8 nM (active). To `CC(=O)N(C)c1cccc(-c2ccnc3c(C(=O)c4cccs4)cnn23)c1` belongs “inactive”. Turning to `CC(=O)OCC1=C(C(=O)O)N2C(=O)[C@@H](N)[C@@H]2SC1`, the Potency entry was “inactive”.

On to `COc1cc([C@@H]2c3cc4c(cc3[C@@H](O)C3COC(=O)C32)OCO4)cc(OC)c1O` (stereo not given in full), for which the Potency was 418 nM (active). In the case of `CO[C@H]1CCC(O[C@H]2C[C@H]([C@]3(C)CC[C@]4(C[C@H](O)[C@@H](C)[C@@H]([C@@H](C)C=C(C)C(=O)[C@H](C)C[C@H](C)C(=O)O)O4)O3)O[C@]3(O[C@@H]([C@H]4O[C@@](O)(CO)[C@H](C)C[C@H]4C)C[C@H]3C)[C@H]2C)O[C@H]1C` (stereo not given in full) it was 296 nM (active); in that of `CCN1CCN(C(=O)Cc2ccc(Nc3ncc(F)c(Nc4ccc(C(=O)Nc5ccccc5Cl)cc4)n3)cc2)CC1`, 7430 nM (active); in that of `COc1ccc2c(c[n+](C)c3c4cc5c(cc4ccc23)OCO5)c1OC`, 3320 nM (active). Take `O=C(O)CNC(=O)c1c(O)c2ccccc2n(Cc2ccccc2)c1=O`: the Potency entry is “inactive”. To `CC(C)N(CCNC(=O)CN1CCCC1=O)C(C)C` belongs “inactive”. As for `O=c1cccc2n1CC1CNC[C@H]2C1`, the Potency entry is “inactive”. With `O=C(Oc1ccc([N+](=O)[O-])cc1)N1CCN(Cc2cccc(Oc3ccccc3)c2)CC1`, the Potency result is “inactive”. In the case of `C[C@H]1CCCC=CC2C[C@H](O)C[C@@H]2[C@H](O)C=CC(=O)O1` (stereo not given in full), the Potency entry was “inactive”. In the case of `COc1ccc(N(C(=O)Oc2c(C)cccc2C)c2ccnc(Nc3ccc(N4CCN(C)CC4)cc3)n2)c(OC)c1` it was 3720 nM (active). To `c1ccc(CCCN2CCN(CCOC(c3ccccc3)c3ccccc3)CC2)cc1` belongs 20900 nM (active). To `COCC1(CO)C(=O)C2CCN1CC2` (stereo not given) belongs 590 nM (active). As to `C[C@@H]1[C@H](O)[C@@H](C)C=CC=CCCC=CC=CC=CC=C[C@H](O[C@H]2O[C@@H](C)[C@H](O)[C@@H](N)[C@@H]2O)CC2O[C@](O)(C[C@@H](O)[C@H](O)CC[C@@H](O)C[C@@H](O)C[C@@H](O)CC(=O)O[C@H]1C)C[C@H](O)[C@H]2C(=O)O`, the Potency entry was “inactive”.
